In PubChem BioAssay (NCATS):
Inconclusive results are not listed. Calls of active or inactive are those of the source. Calls follow the shape of the dose curve; as a rule, active = well fitted inhibition curve with a large enough effect; inconclusive = small, poorly fitted or top-dose-only effect; inactive = flat fitted curve, though single readings scatter.

How the values were obtained:
HaCat [1] = test: Cytotoxic Profiling of Annotated Libraries Using Quantitative High-Throughput Screening (AID 1296008); conditions: Five cell lines viability, CellTiter-Glo ATP luminescence, 48-72 h; max response: hits give low values
Method in brief: (§1)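 Cells exposed to compounds for 48 or 72 hr at 37 degrees Celsius. Viability read as ATP-coupled luminescence with CellTiter-Glo after 10 min at room temperature.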

NIH3T3 = test: as above; conditions: Five cell lines viability, CellTiter-Glo ATP luminescence, 48-72 h; max response: hits give low values
Method in brief: as §1

MCC-13 = test: qHTS assay to identify novel small-molecules to repurpose for Merkel cell carcinoma treatment (AID 1296009); conditions: MCC and control cell lines, CellTiter-Glo viability, 72 h; series mostly up to 46 µM
Method in brief: (§2)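 Dose-response viability screen; 72 hr exposure at 37 degree celsius; CellTiter-Glo added, 10 min room temperature, luminescence read; RLUs scaled between no-cell and DMSO wells.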

MCC-26 = test: as above; conditions: MCC and control cell lines, CellTiter-Glo viability, 72 h; series mostly up to 46 µM
Method in brief: as §2

MKL-1 = test: as above; conditions: MCC and control cell lines, CellTiter-Glo viability, 72 h; series mostly up to 46 µM
Method in brief: as §2

MKL-2 = test: as above; conditions: MCC and control cell lines, CellTiter-Glo viability, 72 h; series mostly up to 46 µM
Method in brief: as §2

HACAT [2] = test: as above; conditions: MCC and control cell lines, CellTiter-Glo viability, 72 h; at 44.8 µM (top of the series) unless noted
Method in brief: as §2

HEK293T = test: as above; conditions: MCC and control cell lines, CellTiter-Glo viability, 72 h; at 44.8 µM (top of the series)
Method in brief: as §2
% is scaled to controls: 0 for no effect and ±100 for the full control effect.
Also: nearly all actives have a fitted effect of over 60% in size.

CCO[C@H]1O[C@@H]2OC3(C)CC[C@H]4[C@H](C)CC[C@@H]([C@H]1C)[C@@]24OO3
inactive: max response (HaCat [1]) -19.4% | max response (NIH3T3) 0.769% | Potency (MCC-13) | Potency (MCC-26) | Potency (MKL-1)

ClCc1cccc(Cl)c1
inactive: max response (HaCat [1]) 1.97% | max response (NIH3T3) 0.768% | Potency (MCC-13) | Potency (MCC-26) | Potency (MKL-1) | Potency (MKL-2)

CCOC(=O)C(c1c(O)c2ccccc2oc1=O)c1c(O)c2ccccc2oc1=O
inactive: outcome (HaCat [1]) | outcome (NIH3T3) | outcome (HACAT [2]) | outcome (HEK293T) | Potency (MCC-13) | Potency (MCC-26) | Potency (MKL-1) | Potency (MKL-2)

Nc1ccc(Cl)cc1C(=O)c1ccccc1F
inactive: max response (HaCat [1]) 0.566% | max response (NIH3T3) 0.255% | Potency (MCC-13) | Potency (MCC-26) | Potency (MKL-1) | Potency (MKL-2)

C#C[C@]1(O)CC[C@H]2[C@@H]3CCC4=CC(=O)CCC4=C3C=C[C@@]21CC
inactive: outcome (HaCat [1]) | max response (NIH3T3) -4.44% | outcome (HACAT [2]) | Potency (MCC-13) | Potency (MCC-26) | Potency (MKL-1)

C[C@]12CC[C@H]3[C@@H](CCC4=CC(=O)CC[C@@]43C)[C@@H]1CC[C@@H]2C(=O)O
inactive: outcome (HaCat [1]) | max response (NIH3T3) 3.4% | outcome (HACAT [2]) | Potency (MCC-13) | Potency (MCC-26) | Potency (MKL-1) | Potency (MKL-2)

CN1C2CCC(C)(C)C1CC(OC(=O)C(O)(c1cccs1)c1cccs1)C2 (stereo not given)
inactive: outcome (HaCat [1]) | max response (NIH3T3) -4.3% | outcome (HACAT [2]) | Potency (MCC-13) | Potency (MCC-26) | Potency (MKL-1) | Potency (MKL-2)
